# Data taken from PubChem BioAssay AID1035475 (Broad Institute, 2014).
# Entries with a potency or affinity are not part of this list. Results filed as inconclusive are left out. Active and inactive are the calls of the source.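 Rule for the calls: active = fluorescent signal drops by 40% or more, counted as a hit; inconclusive = no clear call, values can overlap the other calls; inactive = the rest, including any activity in the opposite direction.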
# Experiment: inhibitors of fibronectin matrix deposition, dose response, AH1F cells, Alexa488-FN fluorescence, cherry-picks (AID 1035475);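 note: AH1F fibroblasts incorporating labeled fibronectin into their extracellular matrix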
structure (smiles),measurement,value
C=C1C(=O)O[C@@H]2C[C@@H](C)[C@@H]3C=CC(=O)[C@@]3(C)[C@@H](O)[C@H]12,outcome,inactive
